Hit rate of the full screen: of about 300,000 compounds, about 2,300 (0.77%) were called active. The sample holds actives, similar compounds and a random draw of the others, so the mix is not that of the screen. Values without a mark were called inactive.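 Rule for the calls: active = more than half of replicate wells show activity change below -50%, luminescence cut by over half; inconclusive = some wells, but at most half, below -50%; inactive = no replicate well below -50%.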
Experiment: HSF1 inhibitors in luciferase reporter cells, primary screen, cell-based, NIH3T3, luminescence (AID 2098);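 note: luciferase reports HSF-1 transcriptional activity via heat shock element; 0% = median of DMSO wells and -100% = zero luminescence signal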
Conditions: NIH3T3-HGL HSE-luciferase, MG132-induced, luminescence 8 h; active compounds read low; screened at 7.5 µM (by protocol)

Q: For `O=C(CCN1C(=O)C2CCCCC2C1=O)Nc1ccc(OC(F)F)cc1` (centres undefined), which activity change, negative = inhibition is on record?
A: 5.73%

Q: Which activity change, negative = inhibition does the source give for `Cc1cccc(C2=N/C(=C/c3cccs3)C(=O)O2)c1` here?
A: -10.1%

Q: With `C=CCn1c(C)cc(C(=O)CN2C(=O)c3ccccc3C2=O)c1C` as the compound, how does the activity change, negative = inhibition read?
A: 8.2%

Q: With `Cc1ccc(CS(=O)(=O)c2ncc(Cl)c(C(=O)Nc3nnc(C)s3)n2)cc1` as the compound, how does the activity change, negative = inhibition read?
A: -63.4% (active)

Q: For `Oc1ccc(Br)cc1/C=N/Nc1ccccn1`, which activity change, negative = inhibition is on record?
A: -72.1% (active)

Q: With `O=C(c1noc2c1CCCC2)N1CCc2ccccc2C1` as the compound, how does the activity change, negative = inhibition read?
A: 12.4%

Q: With `COCCCNC(=S)N1CCCC(c2nc3cc(C)c(C)cc3[nH]2)C1` (centres undefined) as the compound, how does the activity change, negative = inhibition read?
A: 5.14%

Q: Which activity change, negative = inhibition does the source give for `C=CCNC(=O)C1CC2c3ccccc3C1c1ccccc12` (centres undefined) here?
A: -1.08%

Q: Which activity change, negative = inhibition does the source give for `Cn1c(=S)sc2ccc3ccccc3c21` here?
A: -1.53%

Q: Which activity change, negative = inhibition does the source give for `CC1(C)S[C@@H]2[C@H](NC(=O)COc3ccccc3)C(=O)N2C1C(=O)OCc1ccccc1` (some centres undefined) here?
A: 5.03%

Q: For `Cc1ccc(-n2c(C)cc(C(=O)CN3C(=O)C(=O)N(C4CCCC4)C3=O)c2C)cc1`, which activity change, negative = inhibition is on record?
A: -6.89%

Q: With `CCOc1cc(NS(=O)(=O)c2ccc(OC)cc2)c(OCC)cc1NC(C)=O` as the compound, how does the activity change, negative = inhibition read?
A: -13.5%

Q: With `O=C(NCCCc1ccccc1)C(=O)NCC1OCCN1S(=O)(=O)c1ccccc1` (centres undefined) as the compound, how does the activity change, negative = inhibition read?
A: 3.32%

Q: For `COc1ccccc1C(=O)NC(CCSC)C(=O)NNC(=O)c1ccccc1C` (centres undefined), which activity change, negative = inhibition is on record?
A: -4.57%

Q: Which activity change, negative = inhibition does the source give for `COc1ccc(NC(=O)CN(C)C(=O)c2ccc(COc3ccccc3)o2)cc1` here?
A: 3.16%

Q: Which activity change, negative = inhibition does the source give for `Cc1ccc(CN2CCN(c3ccccc3Cl)CC2)o1` here?
A: -5.3%

Q: With `CC1(C)O[C@@H]2CC3C4C[C@H](F)C5=CC(=O)C=CC5(C)C4C(O)CC3(C)[C@]2(C(=O)CO)O1` (some centres undefined) as the compound, how does the activity change, negative = inhibition read?
A: -32.3%

Q: With `Cc1ccc(N2CC(C(=O)N3CCC4(CC3)CC(=O)c3ccccc3O4)CC2=O)cc1C` (centres undefined) as the compound, how does the activity change, negative = inhibition read?
A: -2.92%

Q: For `COc1ccc([C@@H]2[C@@H]3C(=O)N(C(C)(C)C)C(=O)[C@@H]3[C@]3(Cc4ccccc4)C(=O)N(c4cccc(Br)c4)C(=O)N23)cc1`, which activity change, negative = inhibition is on record?
A: -4.65%

Q: With `Cc1ccc(NC(=O)NCC(c2cccnc2)N2CCOCC2)cc1` (centres undefined) as the compound, how does the activity change, negative = inhibition read?
A: -69.8% (active)

Q: With `Cc1ccccc1N1CC(C(=O)Nc2ccc(S(=O)(=O)N3CCCC3)cc2)CC1=O` (centres undefined) as the compound, how does the activity change, negative = inhibition read?
A: -1.85%

Q: With `COc1cc(/C=N/NC(=O)c2ccc(N3CCCC3=O)cc2)ccc1O` as the compound, how does the activity change, negative = inhibition read?
A: -2.17%

Q: Which activity change, negative = inhibition does the source give for `O=C(c1ccccc1)c1ccc(OCC(O)CN2CCCC2)cc1` (centres undefined) here?
A: -61.3% (active)

Q: For `CCOc1ccc(N=C2NC(=O)S/C2=C\c2ccc(O)cc2)cc1`, which activity change, negative = inhibition is on record?
A: 8.7%

Q: Which activity change, negative = inhibition does the source give for `COc1ccccc1C(=O)NCCC(=O)NCC(c1ccco1)N1CCCCC1` (centres undefined) here?
A: -1.06%

Q: With `CCC(=O)N1c2ccccc2NC2=C(C(=O)CCC2)C1c1ccco1` (centres undefined) as the compound, how does the activity change, negative = inhibition read?
A: -0.999%

Q: Which activity change, negative = inhibition does the source give for `O=C(NCCc1ccco1)C(=O)NCCC1CCCCN1S(=O)(=O)c1ccccc1` (centres undefined) here?
A: 1.49%

Q: For `O=C1CN(C(=O)COc2c(Cl)cccc2Cl)c2ccccc2N1`, which activity change, negative = inhibition is on record?
A: -74.4% (active)

Q: For `O=C(NCc1ccccc1)c1ccc(CNc2c(N3CCCC3)c(=O)c2=O)cc1`, which activity change, negative = inhibition is on record?
A: -3.59%

Q: With `O=C(CCCO)N/N=C/c1cc(Br)ccc1O` as the compound, how does the activity change, negative = inhibition read?
A: -13.7%

Q: Which activity change, negative = inhibition does the source give for `CC1CCCCC1NC(=O)c1cc(=O)[nH]c2ccccc12` (centres undefined) here?
A: -3.75%

Q: Which activity change, negative = inhibition does the source give for `CCOc1ccc(N(CC(=O)NC2CCCCCC2)S(=O)(=O)c2c(C)[nH]c(=O)[nH]c2=O)cc1` here?
A: -0.37%

Q: For `C=CCOc1ccc(/C=C2\SC(=S)N(CCC(=O)O)C2=O)cc1`, which activity change, negative = inhibition is on record?
A: -55% (active)

Q: Which activity change, negative = inhibition does the source give for `CSc1ccc(S(=O)(=O)NCC(=O)OCC(=O)NC2(C#N)CCCCC2)cc1[N+](=O)[O-]` here?
A: 4.69%

Q: With `COc1cc(/C=N/n2c(C)n[nH]c2=S)ccc1OCc1ccccc1` as the compound, how does the activity change, negative = inhibition read?
A: -2.45%

Q: Which activity change, negative = inhibition does the source give for `CCOC(=O)c1ccc(NC(=O)c2cccnc2)cc1` here?
A: -6.35%

Q: Which activity change, negative = inhibition does the source give for `CCOc1ccccc1NC(=O)c1cccnc1` here?
A: -2.44%

Q: For `O=C(COc1cccc2c1CCNC2=O)NC1CCCCC1`, which activity change, negative = inhibition is on record?
A: -0.75%

Q: For `COc1cccc(CNC(=O)C(=O)NCCC2CCCCN2S(=O)(=O)c2ccc(C)cc2)c1` (centres undefined), which activity change, negative = inhibition is on record?
A: -3.75%

Q: With `CCCCn1c(N)c(N(CC(C)C)C(=O)c2ccc(-n3c(C)ccc3C)cc2)c(=O)[nH]c1=O` as the compound, how does the activity change, negative = inhibition read?
A: -2.25%

Q: Which activity change, negative = inhibition does the source give for `Cc1ccc(S(=O)(=O)N(Cc2cccc([N+](=O)[O-])c2)C(=O)N2CCN(C)CC2)cc1` here?
A: -0.764%

Q: Which activity change, negative = inhibition does the source give for `CCCCn1c(N)c(N(CC(C)C)C(=O)c2cccc(S(=O)(=O)N3CC(C)OC(C)C3)c2)c(=O)[nH]c1=O` (centres undefined) here?
A: -2.84%

Q: For `O=C(Cn1c(N2CCN(C/C=C/c3ccccc3)CC2)nc2ccccc21)c1ccccc1`, which activity change, negative = inhibition is on record?
A: -0.086%

Q: With `C[C@@H]1O[C@@H](OC[C@H]2O[C@@H](Oc3c(-c4ccc(O)cc4)oc4cc(O)cc(O)c4c3=O)[C@H](O)[C@@H](O)[C@@H]2O)[C@H](O)[C@H](O)[C@H]1O` as the compound, how does the activity change, negative = inhibition read?
A: 2.53%

Q: For `COc1ccc(Oc2c(Cl)cnn(-c3ccccc3)c2=O)cc1`, which activity change, negative = inhibition is on record?
A: -5.38%

Q: With `CCC1(c2ccccc2)NC(=O)N(CC(=O)c2ccc3c(c2)OCO3)C1=O` (centres undefined) as the compound, how does the activity change, negative = inhibition read?
A: 1.78%

Q: For `COc1ccc(Cl)cc1C(=O)NNC(=S)NC1CCCC1`, which activity change, negative = inhibition is on record?
A: 6.56%

Q: For `COc1ccc(C)cc1S(=O)(=O)Nc1cc2c3c(c1)CCC(=O)N3CCC2`, which activity change, negative = inhibition is on record?
A: -68.5% (active)

Q: For `Nc1cccnc1Sc1ccccc1`, which activity change, negative = inhibition is on record?
A: -0.323%

Q: Which activity change, negative = inhibition does the source give for `CC(C)n1cnc2c(Nc3cccc(Cl)c3)nc(N(CCO)CCCO)nc21` here?
A: -11.1%

Q: For `CCN(CC(=O)N1CCCC1)S(=O)(=O)c1ccc(F)cc1`, which activity change, negative = inhibition is on record?
A: -65.5% (active)

Q: For `Cc1cc(Cl)ccc1NC(=S)N1CCC(C(N)=O)(N2CCCCC2)CC1`, which activity change, negative = inhibition is on record?
A: 1.76%

Q: With `CCc1ccccc1NC(=O)CSc1nnc(-c2ccncc2)o1` as the compound, how does the activity change, negative = inhibition read?
A: -75.8% (active)

Q: Which activity change, negative = inhibition does the source give for `O=C(NNS(=O)(=O)c1ccc(F)cc1)c1cnccn1` here?
A: 4.99%

Q: Which activity change, negative = inhibition does the source give for `O=C(O)c1cc(Cl)c(Cl)cc1C(=O)Nc1cccc2ncccc12` here?
A: 15.1%

Q: For `CCOC(=O)c1c(C)[nH]c2c1-c1ccccc1C(=O)C2=O`, which activity change, negative = inhibition is on record?
A: -91.5% (active)

Q: For `COc1ccccc1OCCCC(=O)Nc1ccc2c(c1)OCCO2`, which activity change, negative = inhibition is on record?
A: 1.02%

Q: Which activity change, negative = inhibition does the source give for `CCOc1ccc2nc(NC(=O)c3cc([N+](=O)[O-])ccc3N3CCOCC3)sc2c1` here?
A: -61.5% (active)

Q: With `Cc1cc(C(=O)CCC(=O)NNC(=O)c2ccccc2O)c(C)s1` as the compound, how does the activity change, negative = inhibition read?
A: 1.38%

Source: PubChem BioAssay AID2098 (Broad Institute, 2009)
